Pf growth 96h: Primary qHTS for delayed death inhibitors of the malarial parasite plastid, 96 hour incubation; P. falciparum luciferase reporter growth, 96 h; Potency, µM (titrated, usually from 28.7 µM), for inactives: top-dose activity change, negative = inhibition, most hits filed as inhibitors; actives 6.9% (n = 320,000); AID 504834, 2011; note: potency is the fitted concentration of half-maximal effect
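Plates of compound plus infected erythrocytes (2% hematocrit, 0.05% parasitemia final) incubate 96 hours, 37 C, 5% CO2. Detection reagent added; reduced luminescence from the parasites' luciferase reporter flags inhibition.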
HCMV antiviral: qHTS Assay for inhibitors of the human cytomegalovirus (HCMV); actives 4.5% (n = 410,000); activity change, negative = inhibition, % at 57.5 µM; HFF cells, HCMV-luciferase reporter, 72 h; active compounds read low; in the data active = activity change below about -60%; inconclusive = no clear call, values can overlap the other calls; inactive = above about -39%
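After 16 h attachment at 37C, HFF cells received test compound and HCMV-luciferase (1 PFU/cell); reporter luminescence read 72 h later, data normalized against buffer-only and known inhibitor Salinomycin.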
Pf growth 48h: Primary qHTS for delayed death inhibitors of the malarial parasite plastid, 48 hour incubation; Potency, µM (top dose mostly 28.7 µM), for the others: top-dose activity change, negative = inhibition, hits mostly inhibitors; P. falciparum luciferase growth in erythrocytes, 48 h; actives 5.9% (n = 310,000); note: potency is the fitted concentration of half-maximal effect
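Cell-based growth assay: transgenic P. falciparum expressing firefly luciferase, cultured in red cells within RPMI 1640 containing 0.5% w/v Albumax, 24 mM bicarbonate and gentamycin. A drop in luciferase activity indicates inhibition.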
HCV inhibitor: qHTS Assay for Inhibitors of Hepatitis C Virus (HCV); Potency, µM (highest dose often 41.8 µM), inactives show at the top dose activity change, negative = inhibition, usual class: inhibitors; Huh7.5.1 HCVcc-Cre infection, luciferase reporter, 44 h; AID 651820, 2012; actives 3.4% (n = 340,000); note: potency is the fitted concentration of half-maximal effect
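Cells seeded at 1,000/well and cultured 4 h, then compounds added followed by HCVcc-Cre virus (~0.5 moi). After 44 h further culture, luciferase substrate was added, plates held 15 min at room temperature, and luminescence read for 15 sec.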
Numbers without * were called inactive; u = inconclusive; x = not tested or not shown; [ ] = remark or other dose. Only some compounds are listed: those with a hit (about 13% of all), similar ones and a draw of the others. Unless noted, calls come from the whole dose curve; as a rule, active = well fitted inhibition curve with a large enough effect; inconclusive = small, poorly fitted or top-dose-only effect, or another doubt; inactive = no such curve, though single readings can be large or run the other way. % is set by controls: 0 for no effect and ±100 for the full control effect.

SMILES	Pf growth 96h	HCMV antiviral	Pf growth 48h	HCV inhibitor
O=C(NC1CCCC1)C(c1cccs1)N(C(=O)c1ccco1)c1ccc2c(c1)OCCO2 (centres undefined)	15%	-62*	u	u
CC(C)[C@H](NC(=O)OC(C)(C)C)c1nnc(S(=O)(=O)Cc2c(F)cccc2Cl)o1	x	-76*	-3%	u
Cc1onc(-c2ccccc2)c1C(=O)O/N=C(\N)c1ccc([N+](=O)[O-])o1	12µM*	-10	u	11µM*
COc1ccc(-c2[nH]c(-c3ccccc3)nc2SCC(=O)Nc2ccc3c(c2)OCO3)cc1	x	-38	x	x
COc1ccc(S(=O)(=O)N(CC(=O)NCc2ccncc2)Cc2ccccc2)cc1	5.2µM*	5	u	3%
O=S(=O)(NC1CCCC1)c1ccc(S(=O)(=O)N2CCc3ccccc32)cc1	x	-99*	7%	u
COc1ccc(Cl)cc1NC(=O)Cn1cnc2c1c(=O)n(C)c(=O)n2C	x	15	x	x
Cc1ccc(C(=O)c2oc3ccccc3c2NC(=O)Cc2coc3c(C)c(C)ccc23)cc1	x	-11	x	x
Brc1ccc(CN2CCc3nc(Nc4ccccc4)ncc3C2)s1	x	-5	x	x
COc1cccc(CNC(=O)[C@@H]2CCCN2C(=O)[C@H]2CCCCN2C(=O)c2ccccc2C)c1	x	-9	x	x
Cc1ccc(S(=O)(=O)N(C)Cc2cc3ccccc3[nH]c2=O)cc1	9.3µM*	-38	u	11%
COc1cccc(C(=O)Nc2cccc(OCc3cc(=O)n4cc(C)ccc4n3)c2)c1	x	-28	x	x
CCN(CC)CCN1c2ccccc2Sc2ccc3ccccc3c21	u	u	8.3µM*	u
CCN(CC)CCNC(=O)c1ccc(NC(=O)c2ccc(C(=O)c3ccccc3)cc2)cc1	10µM*	x	5.9µM*	u
CCOc1cc(-c2c(C#N)c(N)nc3c2CCCC3C)ccc1O (centres undefined)	2.9µM*	-10	-24%	u
CCc1cccc(NC(=O)CSc2nc3c(c(=O)[nH]2)CCCC3)c1	8.3µM*	x	-9%	-15%[0.335 µM]
Cc1ccc(-c2n[nH]c(=O)c3ccccc23)cc1S(=O)(=O)NCC1CCCO1 (centres undefined)	u	-5	-10%	-17%
N#Cc1c(-c2cccs2)cc(-c2cccnc2)nc1N	x	109	0%	u
O=C(Cc1ccc(-n2c(=O)[nH]c3ccccc3c2=O)cc1)N1CCN(c2ccccc2)CC1	37%	9	12µM*	13%
CC1Sc2ccc(S(=O)(=O)N(C)Cc3ccccc3)cc2NC1=O (centres undefined)	u	u	-2%	u
CC(=O)c1cccc(NC(=O)CCc2nc3cccnc3n2Cc2cccs2)c1	x	-33	x	x
CCCS(=O)(=O)c1nnnn1-c1cccc(OC)c1	-1%	x	u	8.9µM*
O=[N+]([O-])c1ccccc1S(=O)(=O)N1CCCC(C(F)(F)F)C1 (centres undefined)	0.83µM*	-26	8%	30%
COc1ccccc1NC(=O)c1sc2nc(C)c(C(=O)Nc3ccc(C)cc3C)c(-c3ccc(C)o3)c2c1N	x	-3	x	x
CC1=C(C(=O)Nc2ccccc2)C(c2ccncc2)n2nc(SCc3ccccc3F)nc2N1 (centres undefined)	x	3	x	x
SMILES	Pf growth 96h	HCMV antiviral	Pf growth 48h	HCV inhibitor
COc1cccc(-n2nnnc2SCC(=O)Nc2ccccc2OC)c1	9.3µM*	19	18%	u
Cc1ccc(C)c(NC(=O)CCc2nc3cccnc3n2Cc2cccs2)c1	x	-8	x	x
Cc1ccc(S(=O)(=O)NCCCCCC(=O)Nc2cccc(C)c2)cc1	12µM*	-24	-10%	-2%
O=C(Nc1ccccc1)Nc1n[nH]c2nnc(-c3ccccc3)c(-c3ccccc3)c12	u	8	u	14µM*
Cc1nnc(Oc2ccccc2)c2ccccc12	-27%	-1	-3%	u
CCc1cccc(CC)c1-n1nnc2c(sc3nc(C)cc(C)c32)c1=O	x	-7	x	x
Cc1ccc(-c2nonc2NC(=O)c2ccco2)cc1C	x	-14	x	x
CCOC(=O)Cn1c(C)[n+](CC(=O)c2ccccc2)c2ccccc21	5.2µM*	17	u	18%
CC(C)(C)OC(=O)N1CCC[C@H]1c1nnc(SC/C=C/c2ccccc2)o1	u	5	10µM*	-30%
